Hits are enriched below; roughly 2.3% of the tested compounds scored in any of these assays.
ATXN2 expr inh: Primary qHTS for Inhibitors of ATXN expression; HEK-293 ATXN2-luciferase reporter, luminescence, 24 h; Potency, µM (titrated, usually from 57 µM), inactives show top-dose activity change, negative = inhibition, actives largely listed as inhibitors; 360,000 tested, 0.72% active; AID 1745845, 2022; note: % is set by controls: 0 for no effect and ±100 for the full control effect; nearly all actives have a fitted effect of over 55% in size
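ATXN2-luciferase reporter cells (luciferase flanked by upstream and downstream ATXN2 gene portions) were treated 24 h at 37 °C with compounds at up to 57 uM. SteadyGlo luminescence gave expression; GF-AFC fluorescence gave viability.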
HepG2 viability: qHTS for Inhibitors of TGF-b: Cytotox Counterscreen; HepG2 CAGA-GFP viability, ATP luminescence, 18 h; Potency, µM (doses to about 46.1 µM), for inactives: at the highest dose activity change, negative = cytotoxicity, usual class: cytotoxic; 410,000 tested, 0.76% active; AID 588856, 2011
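CellTiter-Glo luminescence gave cytotoxicity after 18 hours at 37 degrees C. The cells were HepG2 CAGA-GFP in 1% FBS DMEM, stimulated with 500 pg/mL TGF-beta after compound addition. %Activity was normalised to no-cell wells (complete cell-killing) and DMSO (no toxicity), and curves were fitted and classified.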
TGFb SMAD3 inh: qHTS for Inhibitors of TGF-b. 410,000 tested, 1.2% active. HepG2 CAGA-GFP TGF-b/SMAD3 reporter, GFP fluorescence, 18 h; TGF-beta stimulated, 500 pg/mL final. Potency, µM (highest dose often 46.1 µM), for inactives: at the highest dose activity, negative = inhibition, hits mostly inhibitors; note: % is set by controls: 0 for no effect and ±100 for the full control effect; nearly all actives have a fitted effect of over 65% in size
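Inhibition was scored as loss of TGF-beta-induced (500 pg/mL final, 18 hours, 37 degrees C) GFP in HEPG2 cells carrying a CAGA-GFP reporter, in DMEM with 1% FBS. Well GFP was summed per cell; Activity was normalised to unstimulated and stimulated DMSO wells, then concentration-response fitting.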
ATXN viability: Viability Counterscreen for Primary qHTS for Inhibitors of ATXN expression | S2 cells (HEK-293 line with an ATXN2-luciferase reporter) viability, CellTiter-Fluor protease fluorescence, 24 h | Potency, µM (titrated, usually from 56.7 µM), usual class: cytotoxic | 400,000 tested, 0.49% active | AID 651635, 2014; note: nearly all actives have a fitted effect of over 40% in size
Numbers without * were called inactive; i = inactive; ? = inconclusive; . = no result shown; ! = not active in a repeat; [ ] = another dose, or the depositor's remark. Calls come from the whole dose curve; as a rule, active = well fitted curve in the direction sought with a large enough effect; inconclusive = small, poorly fitted or top-dose-only effect, or another doubt; inactive = no such curve, though single readings can be large; an effect the other way counts as inactive or inconclusive. Potency is the fitted concentration of half-maximal effect.

SMILES	ATXN2 expr inh	HepG2 viability	TGFb SMAD3 inh	ATXN viability
COc1ccc(OC)c(NP(=O)(Oc2ccc(Cl)cc2)Oc2ccc(Cl)cc2)c1	8%	0%	-17%	i
C[C@]12CC[C@H]3C(CCC4(O)CC(O)CC[C@]34C=O)C1=CC[C@H]2c1ccc(=O)oc1 (stereo partly drawn)	.	7.1µM*	?	?
Cc1ccc(CN2C(=O)c3ccccc3Sc3ccc(C(=O)N4CCC5(CC4)OCCO5)cc32)cc1	.	-37%	?	.
CC(=O)O[C@H]1[C@H]2O[C@]23[C@@H]2CC[C@]4(O)C[C@@H](O)CC[C@]4(C)C2CC[C@]3(C)[C@H]1c1ccc(=O)oc1 (stereo partly drawn)	0.32µM*	-60%	3.5µM*	?
COc1ccc(CCNc2nc3c(c(=O)n(C)c(=O)n3C)n2Cc2ccc(F)cc2)cc1OC	-17%	-6%	-10%	?
O=c1[nH]c(O)c(C=NC2CCCCC2)c(=O)[nH]1	0%	0.63µM*	5%	?
CSCCC(c1nnnn1Cc1ccccc1)N1CCC2(CC1)C(=O)NCN2c1ccccc1 (stereo not drawn)	-24%	8%	?	?
CC1(C)C[C@H]2C=C(C=O)[C@]3(C=O)C[C@]3(C)[C@H]2C1	3.5µM*	10µM*	?	7.1µM*
CC(=O)Nc1ccc(OC(=O)N2CCN(/[N+]([O-])=N/Oc3ccc([N+](=O)[O-])cc3[N+](=O)[O-])CC2)cc1	.	-101%	?	.
Oc1c(Cl)cccc1Cc1cc(Cl)cc(Cl)c1O	?	-29%	11µM*	i
O=C(O)c1cc(Oc2ccc(C(F)(F)F)cc2Cl)ccc1[N+](=O)[O-]	2%	4%	3%	i
O=C1NCN(c2ccccc2)C12CCN(C(c1cc3ccccc3o1)c1nnnn1C1CCCC1)CC2 (stereo not drawn)	?	0%	?	?
Oc1c(Cl)cc(Cl)cc1CN1CCN(Cc2ccccc2)CC1	-9%	1%	7%	i
CCOC(=O)[C@]12Cc3ccc(C)cc3[C@H]1N(C1CCCCC1)C(=O)c1ccccc12	11µM*	.	.	13µM*
Cc1ccc(S(=O)(=O)c2nc(-c3ccccc3Cl)oc2N(C)C2CCN(C)CC2)cc1	-33%	11µM*	?	?
C=C1C(=O)OC2CC(C)C3C=CC(=O)C3(C)C(O)C12 (stereo not drawn)	?	-118%	3.2µM*	?
O=C(Cc1c(O)c2ccccc2oc1=O)c1ccc(F)cc1	17%	1%	-10%	?
C=C1C(=O)O[C@@H]2C[C@@H](C)[C@@H]3C4OC4C(=O)[C@@]3(C)[C@@H](O)[C@H]12 (stereo partly drawn)	3.2µM*	-88%	2.8µM*	3.5µM*
C[C@]12CC[C@H]3[C@@H](CCC4=CC(=O)CC[C@@H]43)[C@@H]1CC[C@@H]2OC(=O)CCc1ccccc1	-4%	.	.	i
COc1ccc(NP(=O)(Oc2ccccc2OC)Oc2ccccc2OC)cc1	.	0%	-5%	i
O=[N+]([O-])c1cc(C(F)(F)F)c(Cl)c([N+](=O)[O-])c1Nc1ncc(C(F)(F)F)cc1Cl	.	2.5µM*	1.8µM*	.
CCCCCCC(C)(C)c1ccc([C@@H]2C[C@H](O)CC[C@H]2CCCO)c(O)c1	14µM*	10µM*!	13µM*	10µM*
CCOC(=O)[C@]12Cc3cc(N(C)C)ccc3[C@H]1N(Cc1ccccc1)C(=O)c1ccccc12	?	-4%	?	?
C=C1C(=O)O[C@@H]2C[C@@H](C)[C@@H]3C=CC(=O)[C@@]3(C)[C@@H](OC(=O)CC(=O)O[C@H]3[C@@H]4C(=C)C(=O)O[C@@H]4C[C@@H](C)[C@@H]4C=CC(=O)[C@]43C)[C@H]12	0.32µM*	0.56µM*	0.25µM*	.
CC(C)Oc1cccc(NC(=O)c2ccccc2C(F)(F)F)c1	-13%[116 µM]	.	.	i
SMILES	ATXN2 expr inh	HepG2 viability	TGFb SMAD3 inh	ATXN viability
Cc1cccc(OP(=O)(Nc2ccc(F)cc2)Oc2cccc(C)c2)c1	-24%	-84%	?	i
COc1ccc(NP(=O)(Oc2cccc(C)c2)Oc2cccc(C)c2)cc1OC	.	-43%	16µM*	i
CN1C(=O)NC(=O)/C(=C\C=C\c2ccccc2[N+](=O)[O-])C1=O	32µM*	-19%	11µM*	28µM*
CCOC(=O)[C@]12Cc3cc(C)ccc3[C@H]1N(C1CCCCC1)C(=O)c1ccccc12	4.5µM*	.	.	3.5µM*
O=C(c1ccc2c(c1)N(Cc1ccc(F)cc1Cl)C(=O)c1ccccc1S2)N1CCC2(CC1)OCCO2	.	-19%	11µM*	.
CCOC(=O)[C@]12Cc3cc(C)ccc3[C@H]1N(CCC(=O)OC)C(=O)c1ccccc12	-29%	.	.	18µM*
C=C1C(=O)O[C@H]2[C@H]1[C@H](OC(=O)CC(=O)O[C@@H]1C[C@@H](C)[C@@H]3C=CC(=O)[C@@]3(C)[C@H]3OC(=O)C(=C)[C@H]13)C[C@@H](C)[C@H]1C=CC(=O)[C@]12C	?	-65%	?	?
CCOC(=O)[C@]12Cc3cc(Cl)ccc3[C@H]1N(C1CCCCC1)C(=O)c1cc(OC)ccc12	2.2µM*	.	.	2µM*
O=c1[nH]c2ccccc2n1C1CCNCC1	2%	.	.	i
CCOC(=O)[C@]12Cc3ccc(C)cc3[C@H]1N(C1CCCCC1)C(=O)c1cc(OC)ccc12	4µM*	.	.	4.5µM*
COc1ccc(CCNC(=O)c2ccc3c(c2)CCN3S(=O)(=O)c2ccc(C)cc2)cc1OC	-12%	-18%	-18%	?
Cc1ccc(-c2nc(N(C)C3CCN(C)CC3)c3ccccc3n2)cc1	20µM*	13µM*	?	?
COc1ccc(NP(=O)(Oc2ccc(Cl)cc2)Oc2ccc(Cl)cc2)cc1OC	-22%	-47%	20µM*	i
CCOC(=O)c1cccc(NC(=O)c2cnc(N3CCCCC3)c3ccccc23)c1	.	-21%	?	.
O=C1C=CC2C3C(=O)N(c4ccccc4)C(=O)C3C1N2Cc1ccccc1 (stereo not drawn)	?	13µM*	2.8µM*	6µM*
C=C1C(=O)O[C@H]2C[C@@H](C)[C@@H]3C=CC(=O)[C@@]3(C)C[C@H]12	6.3µM*	7.9µM*	4.5µM*	?
C[C@]12CCC3[C@@H](CC[C@@H]4C[C@H](O)CC[C@]34C)[C@@H]1CCC2=O (stereo partly drawn)	5%	-14%	-7%	i
COc1ccccc1OP(=O)(Nc1ccc(Br)cc1)Oc1ccccc1OC	-22%	-79%	16µM*	i
C[C@]12CC[C@H](O)C[C@H]1CCC1C2CC[C@]2(C)[C@@H](c3ccc(=O)oc3)C[C@H]3O[C@]132 (stereo partly drawn)	.	6.3µM*	7.9µM*	.
CCOC(=O)[C@]12Cc3c(cc(OC)c(OC)c3OC)[C@H]1N(C1CCCCC1)C(=O)c1ccccc12	6.3µM*	.	.	8.9µM*
